Compound activity: PubChem, National Center for Advancing Translational Sciences (NCATS)
KB-3-1 cytotox: qHTS assay for MDR1-selective chemotherapeutics: Primary screen using the parental adenocarcinoma cell KB-3-1 | KB-3-1 viability, CellTiter-Glo ATP luminescence, 72 h | Potency, µM (doses to about 46.1 µM), hits mostly cytotoxic | 400,000 compounds, 1.4% hits; note: nearly all actives have a fitted effect of over 60% in size
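Cytotoxicity in the drug-sensitive parental line KB-3-1 was scored as loss of CellTiter-Glo luminescence following 72 h incubation with compound. Values come from curve fitting of normalized concentration-response data.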
MCF10A rerep: A quantitative high throughput screen for small molecules that induce DNA re-replication in MCF 10a normal breast cells | MCF 10A DNA re-replication, Hoechst nuclear intensity, 48 h | Potency, µM (doses to about 46.1 µM), most hits filed as activators | 350,000 compounds, 2.9% hits; note: nearly all actives have a fitted effect of over 50% in size
SW480 rerep: A quantitative high throughput screen for small molecules that induce DNA re-replication in SW480 colon adenocarcinoma cells | SW480 DNA re-replication, Hoechst DNA content imaging, 48 h | 340,000 compounds, 1.8% hits | Potency, µM (series often up to 46.1 µM), hits mostly activators | AID 624297, 2012; note: nearly all actives have a fitted effect of over 55% in size
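SW480 cells exposed to compounds for 48 hr at 37 C, 5% CO2, then Hoechst-stained 40 min. Nuclear DNA content imaged by fluorescence scanning (405 nm excitation, 500-530 nm emission); re-replication scored as increased high-intensity nuclei.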
ELG1 DNA repair: qHTS screen for small molecules that inhibit ELG1-dependent DNA repair in human embryonic kidney (HEK293T) cells expressing luciferase-tagged ELG1. HEK293T ELG1-luciferase reporter, luminescence, 16 h; DNA damage induced by 5-fluorouridine. Potency, µM (titrated, usually from 46.1 µM), usual class: inhibitors. 330,000 compounds, 2.3% hits. AID 504467, 2011; note: nearly all actives have a fitted effect of over 55% in size
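Reporter activity after DNA damage by 5-fluorouridine is monitored. Compound-treated cells incubate 16 hr at 37 °C, then ONE-Glo is added for 30 min before luminescence reading.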
KB-V1 cytotox: qHTS assay for MDR1-selective chemotherapeutics: Primary screen using the drug-selected MDR subline cells KB-V1 | KB-V1 MDR cells viability, CellTiter-Glo, 72 h | Potency, µM (titrated, usually from 46.1 µM), hits mostly cytotoxic | 400,000 compounds, 3.4% hits | AID 1347076, 2019; note: nearly all actives have a fitted effect of over 60% in size
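Compound-treated KB-V1 multidrug-resistant cells, 72 h, 37 degrees C; viability by CellTiter-Glo. Fitted qHTS curves give the values.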
Hits are given with their value; i = inactive; ? = inconclusive; nt = not tested or not shown; ! = not active in a repeat; [ ] = dose if it differs, or a comment. Only some compounds are listed: those with a hit (about 8.1% of all), similar ones and a draw of the others. Calls come from the whole dose curve; as a rule, active = well fitted curve in the direction sought with a large enough effect; inconclusive = small, poorly fitted or top-dose-only effect, or another doubt; inactive = no such curve, though single readings can be large; an effect the other way counts as inactive or inconclusive.

SMILES | KB-3-1 cytotox | MCF10A rerep | SW480 rerep | ELG1 DNA repair | KB-V1 cytotox
C=CCSc1nc2ccccc2n1C(=O)/C=C/c1cc(OC)c(OC)c(OC)c1 | i | 3.26µM | ? | ? | ?
Nc1nc(-c2ccccn2)nc(N)c1Cc1ccccc1F | i | ? | i | ? | ?
O=C(Cn1cnc2ccccc2c1=O)NCCC(=O)Nc1ccc(F)cc1 | i | i | i | i | i
COc1ccccc1N(CC(O)COc1ccccc1)S(=O)(=O)c1ccccc1 (stereo not drawn) | i | i | ? | i | 13µM
CC(Oc1ccc(Cl)cc1Cl)c1nc(-c2ccc(NC(=O)c3ccco3)cc2)no1 (stereo not drawn) | i | i | i | ? | 5.8µM
COc1cc(/C=C2\SC(=Nc3ccc(O)cc3)NC2=O)cc(OC)c1OC | 4.6µM | ? | 3.3µM | i | i
COC(=O)c1ccc2nc(-c3cccc(Br)c3)c(Cc3ccccc3)n2c1 | i | nt | nt | nt | ?
O=C(OCc1cc(=O)n2nc(C3CC3)sc2n1)c1cccc(NC(=O)c2ccccc2Cl)c1 | i | nt | nt | nt | ?
CCN1C/C(=C\c2cccc([N+](=O)[O-])c2)C(=O)/C(=C/c2cccc([N+](=O)[O-])c2)C1 | 0.92µM | 2.6µM | 0.58µM | 3.3µM | ?
COc1ccccc1-c1cc(C(F)(F)F)nc(S(=O)(=O)CCCC(=O)NCc2ccc(F)cc2)n1 | ? | 4.11µM | ? | ? | i
CCCn1c(SCC(=O)NC2CCCCC2)nnc1-c1ccco1 | i | ? | i | i | ?
CC(C)(C)c1nnc(NC(=O)c2ccc3c(c2)OCO3)s1 | i | i | i | ? | i
C[C@@]12C(=O)Nc3ccc(F)cc3C(=O)N1[C@H]1c3ccccc3OC[C@@H]1[C@@H]2c1ccccc1 | i | i | i | i | i
Cc1ccc(-n2nc3c(c2NC(=O)c2cccs2)CS(=O)(=O)C3)c(C)c1 | i | i | i | i | i
Cc1cc(N2CCN(C)CC2)nc2ccc(NC(=S)NCc3cccs3)cc12 | i | 9.2µM | ? | i | i
COc1ccc(-n2c(CCc3ccccc3)nnc2SCC(=O)c2ccc(Cl)cc2)cc1 | ? | i | i | ? | 5.8µM
CCn1c(Oc2ccc(F)cc2)nc2c1c(=O)n(C)c(=O)n2C | i | i | i | 8.2µM | i
O=C(NCCc1nc2ccccc2n1CCOc1ccccc1)C1CCCCC1 | i | nt | nt | nt | i
COc1ccc(N2CCN(C3CCCN(S(=O)(=O)c4ccc(C)cc4C)C3)CC2)cc1 (stereo not drawn) | 26µM | ? | ? | i | i
CN(C)c1ccc(/C=C/c2ccc3ccccc3[n+]2C)cc1 | 0.33µM! | ? | 2.3µM | ? | ?
Cc1ccc(Nc2nc(N)nc(CSc3nc4ccccc4s3)n2)cc1 | i | ? | ? | ? | ?
CCOc1ccccc1NC(=O)C1=C(C)NC(=S)NC1c1cccs1 (stereo not drawn) | i | i | i | ? | 13µM
O=C(NCC(c1ccco1)N1CCN(c2ccc(F)cc2)CC1)c1ccc2c(c1)OCO2 (stereo not drawn) | i | ? | ? | ? | i
Cc1ccc(NS(=O)(=O)c2cc(C(=O)NCCSc3ccc(C)cc3)ccc2C)cc1 | i | i | i | ? | 16.4µM
COc1cc(/C=C(/NC(=O)c2ccccc2)C(=O)Nc2ccccc2)c([N+](=O)[O-])cc1OC | i | i | i | i | 16.4µM
SMILES | KB-3-1 cytotox | MCF10A rerep | SW480 rerep | ELG1 DNA repair | KB-V1 cytotox
CC(=O)Nc1ccc(NC(=O)c2c(C)nn(-c3ccccc3)c2-n2cccc2)cc1 | i | nt | nt | nt | i
CCOC(=O)c1c(C)[nH]c(C(=O)COC(=O)CNS(=O)(=O)c2ccc(C)cc2)c1C | i | i | i | i | 4.6µM
CCCC(=O)O[C@]1(C(=O)CCl)[C@H](C)C[C@@H]2[C@H]3CCC4=CC(=O)C=C[C@]4(C)[C@@]3(F)C(=O)C[C@@]21C | nt | i | i | nt | nt
Cc1ccc(Nc2ncnc3sc(C)c(C)c23)cc1 | i | i | i | ? | ?
CCOc1ccccc1NC(=O)C1=C(C)Nc2ncnn2C1c1ccco1 (stereo not drawn) | i | nt | nt | nt | ?
Cc1onc(-c2ccccc2)c1-c1ccnn1S(=O)(=O)c1ccc(Cl)cc1 | i | i | i | ? | ?
C(=Nc1ccc2ccccc2n1)c1cccnc1 | i | nt | nt | nt | i
O=c1[nH]c(C2CCCN(S(=O)(=O)c3ccccc3)C2)nc2c1nnn2Cc1ccccc1Br (stereo not drawn) | ? | ? | ? | ? | i
CCOc1ccc(Nc2nc(N)nc(CN3CCN(c4ccccc4F)CC3)n2)cc1 | i | ? | i | 16µM | ?
Cc1cc(C)c(S(C)(=O)=O)c(=O)[nH]1 | i | i | i | i | i
O=C(O)/C=C1\NC(=O)c2ccccc21 | i | i | i | i | i
CCc1cc(-c2n[nH]c(C)c2-c2ccccc2Cl)c(O)cc1OC | i | ? | i | i | i
CC(C)(C)NC(=O)C(c1ccc(-c2ccccc2)cc1)N(C[C@H]1CC[C@@H]([C@@H]2CC[C@H](CO)O2)O1)C(=O)c1cccc(Cl)c1 (stereo partly drawn) | 15µM | ? | i[9.22 µM] | ? | i
O=C(CC(=O)Nc1ccccc1F)Nc1ccc2nc3n(c(=O)c2c1)CCCCC3 | i | nt | nt | nt | i
COC(=O)c1ccccc1NC(=O)Cn1c(-c2nonc2N)nc2ccccc21 | 0.63µM | 0.16µM | 0.32µM | i | ?
COC(=O)c1cc(C)ccc1/C=C1/Cc2c(C)cc(C)cc2C1=O | i | i | i | nt | 16µM
O=C(O)Cc1sc(Nc2ccccc2)nc1-c1cccs1 | i | 23µM | ? | ? | i
CN(Cc1cccnc1)C(=O)CCCc1c[nH]c2ccccc12 | i | i | i | i | ?
C[C@@H]1CNC(=O)c2c(C(=O)N[C@H](C)c3ccccc3)ncn21 | i | nt | nt | nt | ?
CC(C)c1ccccc1OCC(=O)NCC(c1cccs1)N1CCOCC1 (stereo not drawn) | i | i | i | ? | 18.4µM
Cc1ccc(S(=O)(=O)CCC(=O)Nc2nnc(-c3ccc(F)cc3)o2)cc1 | i | ? | ? | i | i
COc1ccc(CCNC(=O)Nc2nc(CN)cs2)cc1OC | i | nt | nt | nt | i
O=C(CN1CCN(Cc2ccc3c(c2)OCO3)CC1)Nc1cc(S(=O)(=O)N2CCCC2)ccc1Cl | i | ? | i | ? | ?
COc1ccc(S(=O)(=O)Nc2ccc3oc4c(c3c2)C(=O)CC(C)(C)C4)cc1 | ? | nt | nt | nt | 18µM
O=C(CN1CCC(n2nnc3cc(F)ccc32)CC1)NCCc1ccccc1 | i | i | i | ? | ?
Nc1cc(-c2ccccc2)ccc1O | i | i | i | 8.2µM! | i
Cc1noc(C)c1COc1ccc(C(=O)NNC(=O)c2ccccc2F)cc1 | ? | i | 12µM | i | i
Cc1cc(NC(=O)CSc2nc3cc(Cl)ccc3c(=O)n2C(C)C)no1 | i | i | ? | i | i
COc1cc(C(=O)Nc2nnc(CC(C)(C)C)s2)c([N+](=O)[O-])cc1OC | i | i | i | i | 21µM
